From PubChem BioAssay (NCI)
The panel holds about 83,000 compounds, 20% with a hit somewhere; the sample as a whole holds those more often.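 Compound tested at a single concentration for 48 hours in 96-well plates; a percent growth value below 10 was scored as active.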 A number with no mark means an inactive call. The source made the active and inactive calls.

How the values were obtained:
Assay in all cases: NCI-60 one-dose screen, 48 h (100 = growth as untreated, 0 = no growth, -100 = all killed)
Settings in all cases: 10 µM unless noted
[1] = tested on: NCI/ADR-RES ovarian
[2] = tested on: T-47D breast
[3] = tested on: BT-549 breast
[4] = tested on: MDA-MB-435 melanoma
[5] = tested on: SW-620 colon
[6] = tested on: MCF7 breast
[7] = tested on: HCT-116 colon
[8] = tested on: HCC-2998 colon
[9] = tested on: KM12 colon

Row | Structure (SMILES) | growth [1] | growth [2] | growth [3] | growth [4] | growth [5] | growth [6] | growth [7] | growth [8] | growth [9]
1 | Cc1ccc(S(=O)(=O)C(Cl)(Cl)Cl)cc1 | 89.1% | 78.4% | 92.1% | 97.1% | 99.3% | 98.6% | 87.3% | 107% | 101%
2 | O=C(CCCCCCC(=O)Nc1ccc(N(CCCl)CCCl)cc1)NO | 64.6% | -8.98% (active) | 58.9% | 45.1% | 33.2% | 9.37% (active) | 36.1% | 52.1% | 63%
3 | COc1cc(NCCCN=C(N)N)c2ncccc2c1 | 108% | -0.911% (active) | 65.9% | 103% | 92.8% | -51.3% (active) | 78.1% | 94.3% | 49.3%
4 | CC(C)=CCc1c(O)c(C(=O)CC(C)C)c(O)c2c(-c3ccccc3)cc(=O)oc12 | 35.6% | 33.4% | 30.4% | 57.1% | 48.5% | 28.3% | 36.8% | 42.4% | 41%
5 | CC1(C)[C@H](O)[C@H](F)C[C@@]2(C)Oc3ccc(C(=O)Nc4ccc5c(c4)NC(=O)C54CCN(CCCCC#N)CC4)cc3C[C@H]12 | 83.4% | 38.2% | 32.5% | 24.8% | 0.683% (active) | 27.6% | 18.5% | 68.5% | 22%
6 | CC1=C(CN)C2=C(C)C3(CC3)[C@@](C)(O)C(=O)C2=C1 | 93.8% | 88.6% | 63.3% | 97.9% | 90.7% | 85.1% | 90.4% | 92% | 101%
7 | C=CC[Se]C(=O)c1ccccc1OC(C)=O | 0.132% (active) | -9.76% (active) | 28.9% | 28.7% | 11.1% | -5.53% (active) | 5.71% (active) | 6.92% (active) | -24.1% (active)
8 | O=NNc1ccccn1 | 75.1% | 97.3% | 90% | 111% | 47.8% | 71.4% | 44.4% | 86.7% | 96.7%
9 | O=C(CCCCCNC1=CC(=O)c2ccccc2C1=O)NCCC[Te]c1ccccc1 | -0.191% (active) | -60.5% (active) | -27.7% (active) | -15.5% (active) | -7.07% (active) | 4.88% (active) | -51% (active) | -48.7% (active) | -41.6% (active)
10 | O=C1CC2(CC3(Cl)C(Cl)=C(Cl)C2(Cl)C3(Cl)Cl)C(=O)O1 (stereo not given) | 101% | 99.6% | 107% | 103% | 113% | 99.4% | 91.1% | 102% | 106%
11 | COC(=O)[C@@H](C)C[C@H](Cc1ccccc1)NC(=O)c1csc([C@@H](C[C@H](C(C)C)N(C)C(=O)[C@@H](NC(=O)[C@H]2CCCCN2C)C2CCCCC2)OC(C)=O)n1 | 10.6% | 39.1% | -11.8% (active) | -47.6% (active) | 19.1% | 18.3% | -22.1% (active) | 10.3% | 2.88% (active)
12 | N#CC1(C#N)C(c2ccc(N(CCCl)CCCl)cc2)OC23CCCCC2C1(C#N)C(=N)O3 (stereo not given) | 71% | 65.6% | 84.6% | 101% | 88.6% | 49.3% | 89.2% | 95.2% | 100%
13 | Clc1ccc(CSC(Cn2ccnc2)c2ccc(Cl)cc2Cl)cc1 (stereo not given) | 14.1% | 29.5% | 4.34% (active) | 31.4% | 29.2% | 20.9% | 7.38% (active) | 36.1% | 16.1%
14 | C[C@@]12CC=C3c4nc(Nc5cccc(O)c5)sc4CC[C@]3(C)[C@H]1CC[C@]1(C)C(=O)CC[C@@H]21 | 78.9% | -8.55% (active) | 17.4% | 42.6% | -4.13% (active) | -25.9% (active) | -23.7% (active) | 81.5% | 34.7%
15 | Cc1ccc2c(C(C[N+](=O)[O-])c3cccs3)c(-c3ccccc3)[nH]c2c1 (stereo not given) | 11.7% | 14.6% | 33.8% | -31.1% (active) | 18.5% | 17.8% | 23.2% | 40.3% | 21.4%
16 | O=C(CC1(O)C(=O)N(Cc2ccccc2)c2ccccc21)c1ccc(C(=O)NCC2CCC3(CC2)OOC2(CCCCC2)OO3)cc1 (stereo not given) | -47.1% (active) | -39.1% (active) | -31.1% (active) | -86.5% (active) | 6.2% (active) | 9.78% (active) | 15.5% | 73.4% | -73.9% (active)
17 | COc1cccc2c1c(C(=O)C(=O)Nc1ccn[nH]1)cn2Cc1ccc(F)cc1 | 109% | 104% | 114% | 121% | 102% | 92.3% | 103% | 39.6% | 105%
18 | CC(C)OC(=O)[C@H](C)NP(=O)(Oc1ccccc1)C1CCCN(O)C1=O (stereo not given in full) | 98.4% | 94.5% | 95% | 96.1% | 93.1% | 94.5% | 89.6% | 97.2% | 94.5%
19 | CC(C)CCC(=O)O[C@H]1CC[C@H]2[C@@H]3CCC4=CC(=O)CC[C@]4(C)[C@H]3CC[C@]12C | 99% | 102% | 104% | 96.6% | 94.5% | 105% | 99.8% | 105% | 95.2%
20 | N#CCCNc1ccccc1 | 108% | 111% | 108% | 98.9% | 103% | 103% | 108% | 106% | 113%

Row | Structure (SMILES) | growth [1] | growth [2] | growth [3] | growth [4] | growth [5] | growth [6] | growth [7] | growth [8] | growth [9]
21 | C=CCn1cc(C=C2C(=O)N(C)C(=O)N(C)C2=O)c2ccccc21 | 101% | 88.7% | 98% | 101% | 97.9% | 88.3% | 100% | 98.1% | 102%
22 | C[C@]12CC[C@H]3[C@@H](C[C@@H]4SC(Nc5ccccc5)=N[C@@]45CC(O)CC[C@]35C)[C@@H]1CCC2O (stereo not given in full) | 36.3% | 16.3% | 19.2% | 3.47% (active) | -19.4% (active) | 29.2% | -81.5% (active) | 98.2% | 15.6%
23 | CCOc1ccc(/C=C/[N+](=O)[O-])cc1 | 100% | 86% | 80.8% | 20.1% | 66.6% | 28.5% | -31.6% (active) | 23.7% | 70.7%
24 | COc1ccc(C(O)(C(=O)O)c2ccc(OC)cc2)cc1 | 97.8% | 76.4% | 106% | 102% | 95.2% | 88.6% | 83.2% | 90.6% | 87.7%
25 | O=C(O)C1C(C(=O)O)C2(Cl)C(Cl)=C(Cl)C1(Cl)C2(Cl)Cl.[Hg] (stereo not given) | 102% | 58% | 88.1% | 99.7% | 86.7% | 52.2% | 90.4% | 116% | 96.7%
26 | COc1ccc(/C=C\c2cc(OC)c(OC)c(OC)c2)cc1OCC(=O)Nc1nc2ccc(F)cc2s1 | 20.2% | 38.3% | 53.7% | 15.5% | 42.4% | 17.1% | 17.5% | 72% | 42.1%
27 | O=C(O)C(Cl)(Cl)C(F)(F)F | 102% | 106% | 96.9% | 97.7% | 94.7% | 99.6% | 105% | 99.9% | 102%
28 | C=CCCCN=C=S | 87.2% | 47.3% | 67.1% | 61.2% | 66.5% | 40.5% | 44.7% | 102% | 49.9%
29 | CO[C@H](C(=O)O)[C@@H]1Cc2cc3cc(OC4CC(OC5CC(O)C(O)C(C)O5)C(O)C(C)O4)c(C)c(O)c3c(O)c2C(=O)[C@H]1OC1CC(OC2CC(OC3CC(C)(O)C(O)C(C)O3)C(O)C(C)O2)C(O)C(C)O1 (stereo not given in full) | 74% | 12.8% | -41.9% (active) | 1.21% (active) | 19.1% | 7.44% (active) | 6.04% (active) | -37.8% (active) | 7.07% (active)
30 | C[C@]12CC[C@H]3[C@@H](CC[C@]4(O)C[C@@H](O[C@@H]5O[C@H](CO)[C@@H](O[C@@H]6OC[C@@H](O)[C@H](O)[C@H]6O)[C@H](O)[C@H]5O)CC[C@]34C=O)[C@@]1(O)CC[C@@H]2C1=CC(=O)OC1 | -66.3% (active) | 2.52% (active) | 5.05% (active) | 16.9% | 8.41% (active) | 3.61% (active) | 5.35% (active) | 38.8% | 16.9%
31 | CCOc1ccccc1C(=O)OCC(Cl)(Cl)Cl | 108% | 90.6% | 106% | 107% | 110% | 99.4% | 105% | 101% | 101%
32 | COc1cc(C=Nc2cccc(C(=O)O)c2)ccc1N(CCCl)CCCl | 103% | 96.3% | 103% | 91.5% | 90.4% | 95.2% | 104% | 74.4% | 57.3%
33 | CCC(C)(C)[C@H](NC(=O)[C@H]1CCCCN1C)C(=O)N(C)[C@H](C[C@@H](OC(C)=O)c1nc(C(=O)N[C@@H](Cc2ccccc2)C[C@H](C)C(=O)O)cs1)C(C)C | 16.8% | 76.7% | -34.7% (active) | -47.2% (active) | 26.6% | 23.9% | -10% (active) | 22.2% | 4.26% (active)
34 | CCn1nccc1NC(=O)C(=O)c1cn(Cc2ccc(F)cc2)c2cccc(OC)c12 | 90.2% | 80.5% | 86.1% | 104% | 93.3% | 97.3% | 51.1% | 102% | 97.2%
35 | Brc1ccc2c(c1)c(-c1nc(-c3c[nH]c4ncccc34)cs1)cn2CCN1CCCCC1 | 75.2% | 66.2% | 89% | 76.9% | 58.4% | 47.1% | 51% | 38.9% | 66.2%
36 | O=NN1CCCc2cccc(O)c21 | 32.5% | 77.2% | 54.2% | 52.1% | 44.1% | 27.2% | 21.7% | 55.7% | 68.4%
37 | O=C1NC(=O)C(=Cc2cn(C(=O)c3ccccc3)c3ccccc23)C(=O)N1 | 97.1% | 95.2% | 105% | 105% | 93.7% | 89.4% | 102% | 93.4% | 108%
38 | CC(=O)OC[C@]1(C)C=C2C(=O)[C@](C)(O)C3(CC3)C(C)=C2[C@H]1O | -18.7% (active) | -8.92% (active) | -42.4% (active) | -24.1% (active) | 0.025% (active) | 1.05% (active) | 0.12% (active) | -59.8% (active) | 10.4%
39 | [Cl][Hg][c]1cc[c]([Hg][Cl])o1 | 69.3% | -7.76% (active) | 14% | 55.1% | 12.3% | -18.6% (active) | 30.7% | 106% | 76%
40 | CC1=C(CCCOC(=O)[C@H](N)CC(C)C)C2=C(C)C3(CC3)[C@@](C)(O)C(=O)C2=C1 | 3.96% (active) | 5.21% (active) | -9.68% (active) | 69.8% | 87.1% | 37.8% | 9.3% (active) | 0.215% (active) | 79.8%
